# Laboratory results taken from PubChem BioAssay (NCI).
# This is part of a sample that, as a whole, favours compounds with a hit. Of some 83,000 tested, about 20% had one in any assay.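 Activity criterion: percent growth below 10, measured after cells in 96-well plates were exposed to a single compound concentration for 48 hours.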 Values without a mark were called inactive. The source made the active and inactive calls.
# Assays:
# Assay in all cases: NCI-60 one-dose screen, 48 h (100 = growth as untreated, 0 = no growth, -100 = all killed)
# Conditions in all cases: 10 µM unless noted
# HT29 colon = tested on: HT29 colon
# SNB-75 CNS = tested on: SNB-75 CNS
# SNB-19 CNS = tested on: SNB-19 CNS
# U251 CNS = tested on: U251 CNS
# PC-3 prostate = tested on: PC-3 prostate
# SK-MEL-5 melanoma = tested on: SK-MEL-5 melanoma
# LOX IMVI melanoma = tested on: LOX IMVI melanoma
# SK-MEL-28 melanoma = tested on: SK-MEL-28 melanoma
# SK-MEL-2 melanoma = tested on: SK-MEL-2 melanoma
# EKVX NSCLC = tested on: EKVX NSCLC
# SN12C renal = tested on: SN12C renal
# UO-31 renal = tested on: UO-31 renal
# TK-10 renal = tested on: TK-10 renal
# ACHN renal = tested on: ACHN renal
# CAKI-1 renal = tested on: CAKI-1 renal
# A498 renal = tested on: A498 renal
# CCRF-CEM leukemia = tested on: CCRF-CEM leukemia
# MOLT-4 leukemia = tested on: MOLT-4 leukemia
# SR leukemia = tested on: SR leukemia
# UACC-62 melanoma = tested on: UACC-62 melanoma
SMILES,growth (HT29 colon),growth (SNB-75 CNS),growth (SNB-19 CNS),growth (U251 CNS),growth (PC-3 prostate),growth (SK-MEL-5 melanoma),growth (LOX IMVI melanoma),growth (SK-MEL-28 melanoma),growth (SK-MEL-2 melanoma),growth (EKVX NSCLC),growth (SN12C renal),growth (UO-31 renal),growth (TK-10 renal),growth (ACHN renal),growth (CAKI-1 renal),growth (A498 renal),growth (CCRF-CEM leukemia),growth (MOLT-4 leukemia),growth (SR leukemia),growth (UACC-62 melanoma)
COC(=O)[C@]12CC[C@@H](C)[C@H](C)[C@@H]1C1=CC[C@@H]3[C@@]4(C)C[C@@H](OC(=O)c5ccco5)[C@H](O)[C@@](C)(CO)[C@@H]4[C@H](O)C[C@@]3(C)[C@]1(C)CC2,-92.8% (active),-84.4% (active),-71% (active),-85.2% (active),-100% (active),-99.9% (active),-99.4% (active),-84.6% (active),-77.7% (active),-91.9% (active),-77.2% (active),-89.6% (active),-87.9% (active),-95% (active),-98.3% (active),-94.5% (active),-87.3% (active),-75.5% (active),-91% (active),
COc1cc(/C=C/C(=O)c2c(-c3ccc(Cl)cc3)nc3sc(C)nn23)cc(OC)c1OC,86.6%,77.3%,90.8%,76.4%,53.6%,20.9%,61.6%,94%,44%,,78.3%,51.2%,,73.8%,93.7%,85.5%,32.5%,48.3%,,
COc1cc(/C=C/C(=O)Nc2ccc3c(c2)/C(=C\c2cccn2C)C(=O)N3)cc(OC)c1OC,53.9%,9.39% (active),65.3%,52.4%,59.9%,18.2%,41.4%,63.1%,25.1%,,41.2%,28.3%,,54.9%,52.1%,46.8%,31.9%,50.8%,16.2%,
O=C(/C=C/c1ccc(Cl)cc1)c1ccccc1,93.8%,109%,101%,88.2%,97%,93%,81.1%,113%,102%,,98%,88.3%,,110%,101%,87.5%,87.9%,96.7%,23.1%,
N#Cc1cccc(/C=C(/C(=O)c2ccccc2)c2ccccc2)c1,70.1%,69.4%,83%,60.1%,66.5%,49.3%,14.1%,100%,34.5%,,49.4%,49.3%,,45%,55.5%,74.3%,2.7% (active),4.97% (active),3% (active),
Cc1scc2c1N(C(=O)CN1CCN(C)CC1)c1ccccc1NC2=O,104%,110%,111%,99.6%,98%,,99.7%,110%,113%,107%,101%,85.9%,105%,102%,99.5%,122%,108%,96.5%,,109%
COc1cc([C@@H]2c3cc4c(cc3C(O[C@@H]3O[C@@H]5CO[C@@H](c6cccs6)OC5[C@H](O)[C@H]3O)C3COC(=O)[C@@H]32)OCO4)cc(OC)c1O (some centres undefined),-24.8% (active),-37% (active),1.98% (active),-15.5% (active),4.52% (active),,-37.3% (active),-29% (active),-47.3% (active),12.7%,-9.91% (active),-72.2% (active),-54.7% (active),-54.3% (active),-10.3% (active),-73.2% (active),-1.14% (active),,,-54.3% (active)
NC(=O)c1ncn([C@@H]2O[C@H](CO)[C@@H](O)[C@H]2O)n1,52.5%,92.2%,96.2%,94.7%,86%,,84.2%,115%,103%,96.9%,89.3%,73.5%,95.5%,83.1%,85.4%,110%,76.9%,72.3%,,104%
CC1(C)OC(=O)C(=Cc2ccccc2Br)C(=O)O1,103%,81.8%,94.3%,96.8%,92.5%,97.6%,94.1%,115%,97.6%,,96.6%,92.2%,,102%,94.8%,105%,98.2%,99.5%,79.7%,
C[C@@H]1CC[C@H]2[C@@H](C)C(O)O[C@@H]3O[C@]4(C)CC[C@@H]1[C@]32OO4 (some centres undefined),17.7%,52.5%,57.7%,25.5%,15.1%,,11.7%,78%,27%,29.9%,23.6%,1.61% (active),27.3%,22.1%,22.9%,68.2%,28.5%,33.8%,,31%
CCC1(c2ccccc2)Oc2ccccc2-n2c(C#N)c3ccccc3c2C1=O (centres undefined),96.8%,95.9%,106%,96.7%,93.8%,100%,103%,114%,,,95.6%,86.6%,,96.5%,100%,97%,95.6%,91%,89.2%,
COc1c(C)c2c(c(O)c1C/C=C(\C)CCC(=O)OCCN1CCOCC1)C(=O)OC2,1.17% (active),49.1%,28%,14.7%,23.2%,,18.4%,35.8%,25.7%,46%,24.1%,15.4%,27.1%,27%,5.19% (active),30%,18.6%,24.4%,,23.6%
CCCc1nn(C)c2c(=O)[nH]c(-c3cc(S(=O)(=O)N4CCN(C)CC4)ccc3OCC)nc12,99.1%,104%,103%,94.5%,91.1%,,93.9%,116%,96.6%,95.1%,102%,78.7%,113%,92.8%,80.2%,103%,108%,94.8%,,99.9%
O=C(/C(=C/c1cccc([N+](=O)[O-])c1)c1ccccc1)c1ccccc1,52.7%,56.8%,77%,56.3%,64%,41.5%,10.7%,92.8%,28.8%,,35.6%,48.8%,,40.1%,47.7%,66.2%,1.9% (active),4.09% (active),4.42% (active),
Nc1ccc(S(=O)(=O)Nc2ncccn2)cc1,105%,102%,105%,106%,97.7%,108%,102%,118%,106%,103%,103%,94.5%,114%,98.6%,103%,113%,101%,106%,103%,
Cc1cc2c(C#N)n3c(c2cc1C)C(=O)C(c1ccccc1)Oc1ccccc1-3 (centres undefined),18.5%,15.6%,35.9%,18.3%,28.3%,22.7%,20%,85.1%,,,27.8%,14.5%,,32.6%,33.1%,41.2%,19.4%,69.2%,7.67% (active),
COc1cc(C2=NN(C(C)=O)C(c3ccc(OC(C)=O)cc3OC(C)=O)O2)c(OC(C)=O)c2ccccc12 (centres undefined),29.9%,50.4%,36.7%,15.7%,42.9%,7.09% (active),2.78% (active),23.7%,,,19.1%,5.38% (active),,16.3%,8.08% (active),25.2%,-1.14% (active),-2.56% (active),2.88% (active),
